The supplement of paper PMC7411054

How the values were obtained:
Test in all cases: phenotypically active (imaging signature differs from DMSO and reproducible) at any of 0.3-9 uM (binary (1 = active, 0 = inactive)); higher = active
Details in all cases: treatment time: 24 h
A549-ACTB-RAB5A = tested on: A549-ACTB-RAB5A
In short: (§1)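 Live-cell features were measured per well and normalised to solvent control wells after fifteen gene-edited A549, HepG2 and WPMY1 reporter lines had been treated for 24 h at 0.3, 1, 3 or 9 µM in four wells each. A condition was deviating when ≥3 of 4 wells sat beyond the 95th percentile of control Euclidean distances. It was reproducible when the median replicate Pearson correlation exceeded the 95th percentile of non-replicates. Phenotypic activity demanded both.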

A549-CANX-COX4 = tested on: A549-CANX-COX4
In short: as §1

A549-GM130-SQSTM1 = tested on: A549-GM130-SQSTM1
In short: as §1

A549-TP53BP1-CLTA = tested on: A549-TP53BP1-CLTA
In short: as §1

A549-TUBA1B-RELA = tested on: A549-TUBA1B-RELA
In short: as §1

HepG2-ACTB-RAB5A = tested on: HepG2-ACTB-RAB5A
In short: as §1

HepG2-CANX-COX4 = tested on: HepG2-CANX-COX4
In short: as §1

HepG2-GM130-SQSTM1 = tested on: HepG2-GM130-SQSTM1
In short: as §1

HepG2-TP53BP1-CLTA = tested on: HepG2-TP53BP1-CLTA
In short: as §1

HepG2-TUBA1B-RELA = tested on: HepG2-TUBA1B-RELA
In short: as §1

WPMY1-ACTB-RAB5A = tested on: WPMY1-ACTB-RAB5A
In short: as §1

WPMY1-CANX-COX4 = tested on: WPMY1-CANX-COX4
In short: as §1

WPMY1-GM130-SQSTM1 = tested on: WPMY1-GM130-SQSTM1
In short: as §1

WPMY1-TP53BP1-CLTA = tested on: WPMY1-TP53BP1-CLTA
In short: as §1

WPMY1-TUBA1B-RELA = tested on: WPMY1-TUBA1B-RELA
In short: as §1

Measured: phenotypically active

C#C[C@]1(O)CC[C@H]2[C@@H]3CCc4cc(OC5CCCC5)ccc4[C@H]3CC[C@@]21C [quinestrol]
inactive: A549-ACTB-RAB5A 0 | A549-CANX-COX4 0 | A549-GM130-SQSTM1 0 | A549-TP53BP1-CLTA 0 | A549-TUBA1B-RELA 0 | HepG2-ACTB-RAB5A 0 | HepG2-CANX-COX4 0 | HepG2-GM130-SQSTM1 0 | HepG2-TP53BP1-CLTA 0 | HepG2-TUBA1B-RELA 0 | WPMY1-ACTB-RAB5A 0 | WPMY1-CANX-COX4 0 | WPMY1-GM130-SQSTM1 0 | WPMY1-TP53BP1-CLTA 0 | WPMY1-TUBA1B-RELA 0

Cc1nc2c(O)cccc2c(=O)[nH]1
inactive: A549-ACTB-RAB5A 0 | A549-CANX-COX4 0 | A549-GM130-SQSTM1 0 | A549-TP53BP1-CLTA 0 | A549-TUBA1B-RELA 0 | HepG2-ACTB-RAB5A 0 | HepG2-CANX-COX4 0 | HepG2-GM130-SQSTM1 0 | HepG2-TP53BP1-CLTA 0 | HepG2-TUBA1B-RELA 0 | WPMY1-ACTB-RAB5A 0 | WPMY1-CANX-COX4 0 | WPMY1-GM130-SQSTM1 0 | WPMY1-TP53BP1-CLTA 0 | WPMY1-TUBA1B-RELA 0

COC(=O)C(Cc1ccc(OCCn2c(=O)sc3cc(C(=O)c4ccccc4)ccc32)cc1)C(=O)OC
inactive: A549-ACTB-RAB5A 0 | A549-CANX-COX4 0 | A549-GM130-SQSTM1 0 | A549-TP53BP1-CLTA 0 | A549-TUBA1B-RELA 0 | HepG2-ACTB-RAB5A 0 | HepG2-CANX-COX4 0 | HepG2-GM130-SQSTM1 0 | HepG2-TP53BP1-CLTA 0 | HepG2-TUBA1B-RELA 0 | WPMY1-ACTB-RAB5A 0 | WPMY1-CANX-COX4 0 | WPMY1-GM130-SQSTM1 0 | WPMY1-TP53BP1-CLTA 0 | WPMY1-TUBA1B-RELA 0

CCCCC(=O)N(Cc1ccc(-c2ccccc2-c2nnn[nH]2)cc1)[C@H](C(=O)O)C(C)C [valsartan]
inactive: A549-ACTB-RAB5A 0 | A549-CANX-COX4 0 | A549-GM130-SQSTM1 0 | A549-TP53BP1-CLTA 0 | A549-TUBA1B-RELA 0 | HepG2-ACTB-RAB5A 0 | HepG2-CANX-COX4 0 | HepG2-GM130-SQSTM1 0 | HepG2-TP53BP1-CLTA 0 | HepG2-TUBA1B-RELA 0 | WPMY1-ACTB-RAB5A 0 | WPMY1-CANX-COX4 0 | WPMY1-GM130-SQSTM1 0 | WPMY1-TP53BP1-CLTA 0 | WPMY1-TUBA1B-RELA 0

CCOC(=O)[C@H](CCc1ccccc1)N[C@@H](C)C(=O)N1Cc2ccccc2C[C@H]1C(=O)O [quinapril]
inactive: A549-ACTB-RAB5A 0 | A549-CANX-COX4 0 | A549-GM130-SQSTM1 0 | A549-TP53BP1-CLTA 0 | A549-TUBA1B-RELA 0 | HepG2-ACTB-RAB5A 0 | HepG2-CANX-COX4 0 | HepG2-GM130-SQSTM1 0 | HepG2-TP53BP1-CLTA 0 | HepG2-TUBA1B-RELA 0 | WPMY1-ACTB-RAB5A 0 | WPMY1-CANX-COX4 0 | WPMY1-GM130-SQSTM1 0 | WPMY1-TP53BP1-CLTA 0 | WPMY1-TUBA1B-RELA 0

O=C1CCC[C@@H]2[C@H]3CCC[N+]4([O-])CCC[C@@H](CN12)[C@@H]34 (stereo not given in full) [Oxymatrine]
inactive: A549-ACTB-RAB5A 0 | A549-CANX-COX4 0 | A549-GM130-SQSTM1 0 | A549-TP53BP1-CLTA 0 | A549-TUBA1B-RELA 0 | HepG2-ACTB-RAB5A 0 | HepG2-CANX-COX4 0 | HepG2-GM130-SQSTM1 0 | HepG2-TP53BP1-CLTA 0 | HepG2-TUBA1B-RELA 0 | WPMY1-ACTB-RAB5A 0 | WPMY1-CANX-COX4 0 | WPMY1-GM130-SQSTM1 0 | WPMY1-TP53BP1-CLTA 0 | WPMY1-TUBA1B-RELA 0

COc1ccc(CN(CCN(C)C)c2ccccn2)cc1 [mepyramine]
inactive: A549-ACTB-RAB5A 0 | A549-CANX-COX4 0 | A549-GM130-SQSTM1 0 | A549-TP53BP1-CLTA 0 | A549-TUBA1B-RELA 0 | HepG2-ACTB-RAB5A 0 | HepG2-CANX-COX4 0 | HepG2-GM130-SQSTM1 0 | HepG2-TP53BP1-CLTA 0 | HepG2-TUBA1B-RELA 0 | WPMY1-ACTB-RAB5A 0 | WPMY1-CANX-COX4 0 | WPMY1-GM130-SQSTM1 0 | WPMY1-TP53BP1-CLTA 0 | WPMY1-TUBA1B-RELA 0

CC(C)(C)NCC(O)c1ccc(O)c(CO)c1 (stereo not given) [albuterol]
inactive: A549-ACTB-RAB5A 0 | A549-CANX-COX4 0 | A549-GM130-SQSTM1 0 | A549-TP53BP1-CLTA 0 | A549-TUBA1B-RELA 0 | HepG2-ACTB-RAB5A 0 | HepG2-CANX-COX4 0 | HepG2-GM130-SQSTM1 0 | HepG2-TP53BP1-CLTA 0 | HepG2-TUBA1B-RELA 0 | WPMY1-ACTB-RAB5A 0 | WPMY1-CANX-COX4 0 | WPMY1-GM130-SQSTM1 0 | WPMY1-TP53BP1-CLTA 0 | WPMY1-TUBA1B-RELA 0

N[C@@H](C(=O)O)c1ccc(C(=O)O)c(C(=O)O)c1
inactive: A549-ACTB-RAB5A 0 | A549-CANX-COX4 0 | A549-GM130-SQSTM1 0 | A549-TP53BP1-CLTA 0 | A549-TUBA1B-RELA 0 | HepG2-ACTB-RAB5A 0 | HepG2-CANX-COX4 0 | HepG2-GM130-SQSTM1 0 | HepG2-TP53BP1-CLTA 0 | HepG2-TUBA1B-RELA 0 | WPMY1-ACTB-RAB5A 0 | WPMY1-CANX-COX4 0 | WPMY1-GM130-SQSTM1 0 | WPMY1-TP53BP1-CLTA 0 | WPMY1-TUBA1B-RELA 0

NC(=O)c1cccc(-c2cccc(OC(=O)NC3CCCCC3)c2)c1
inactive: A549-ACTB-RAB5A 0 | A549-CANX-COX4 0 | A549-GM130-SQSTM1 0 | A549-TP53BP1-CLTA 0 | A549-TUBA1B-RELA 0 | HepG2-ACTB-RAB5A 0 | HepG2-CANX-COX4 0 | HepG2-GM130-SQSTM1 0 | HepG2-TP53BP1-CLTA 0 | HepG2-TUBA1B-RELA 0 | WPMY1-ACTB-RAB5A 0 | WPMY1-CANX-COX4 0 | WPMY1-GM130-SQSTM1 0 | WPMY1-TP53BP1-CLTA 0 | WPMY1-TUBA1B-RELA 0

CCOc1ccccc1OCCN[C@H](C)Cc1ccc(OC)c(S(N)(=O)=O)c1 [tamsulosin]
inactive: A549-ACTB-RAB5A 0 | A549-CANX-COX4 0 | A549-GM130-SQSTM1 0 | A549-TP53BP1-CLTA 0 | A549-TUBA1B-RELA 0 | HepG2-ACTB-RAB5A 0 | HepG2-CANX-COX4 0 | HepG2-GM130-SQSTM1 0 | HepG2-TP53BP1-CLTA 0 | HepG2-TUBA1B-RELA 0 | WPMY1-ACTB-RAB5A 0 | WPMY1-CANX-COX4 0 | WPMY1-GM130-SQSTM1 0 | WPMY1-TP53BP1-CLTA 0 | WPMY1-TUBA1B-RELA 0

CCCc1nc(C)c2c(C)nc3ccc(OC)nc3n12
inactive: A549-ACTB-RAB5A 0 | A549-CANX-COX4 0 | A549-GM130-SQSTM1 0 | A549-TP53BP1-CLTA 0 | A549-TUBA1B-RELA 0 | HepG2-ACTB-RAB5A 0 | HepG2-CANX-COX4 0 | HepG2-GM130-SQSTM1 0 | HepG2-TP53BP1-CLTA 0 | HepG2-TUBA1B-RELA 0 | WPMY1-ACTB-RAB5A 0 | WPMY1-CANX-COX4 0 | WPMY1-GM130-SQSTM1 0 | WPMY1-TP53BP1-CLTA 0 | WPMY1-TUBA1B-RELA 0
